E coli growth-1 = E. coli growth inhibition, primary screen, OD600; Escherichia coli growth, 23 h; active compounds read low; OD600 absorbance (test concentration not listed); 330,000 tested, 0.21% active;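 active means OD600 absorbance below the run mean of sample wells minus 3.6 SD, in any replicate, cut at about 0.56 in these data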
AddAB inh = growth inhibition of E. coli expressing H. pylori AddAB, primary screen, AddAB inhibitor project, absorbance; 330,000 tested, 0.29% active; AID 435030, 2010; inhibition, % at 11.9 µM; in the data active means inhibition above about 12%;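 further: 0% = vehicle wells of infected cells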
E coli growth-2 = E. coli V3065 growth inhibition, primary screen, counter-screen for AddAB inhibitor project, absorbance, OD600. 18 h. AID 449728, 2010. 330,000 tested, 0.27% active. inhibition, % at 11.9 µM;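 active means inhibition above the campaign's mean inhibition across all tested compounds plus 3 SD, cut at about 9.9% in these data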;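 further: uninfected addAB+ strain grown without phage in ampicillin broth; 0% = DMSO wells and 100% = ciprofloxacin 0.95 µg/ml wells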
phage Ecoli inh = growth loss of phage-infected E. coli, primary screen, RecBCD inhibitor project, absorbance, with phage, HTS; inhibition, % at 11.9 µM; 360,000 tested, 0.26% active; AID 651602, 2012; in the data active means inhibition above about 11%
Tat export inh = E. coli Tat export inhibitors, primary screen, MC4100, TorA-mCherry reporter, fluorescence, single point; AID 488895, 2010; 340,000 tested, 0.036% active; inhibition, % at 10 µM;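 active means mean replicate inhibition at least 50% and at least half of replicates individually reaching 50%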;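 further: exported cargo escapes ClpAP degradation while cytoplasmic cargo is degraded and loses fluorescence; 0% = median of neutral control wells and 100% = median of NaSCN control wells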
AddAB conf = growth loss of phage-infected E. coli expressing H. pylori AddAB, confirmation, AddAB inhibitor project, absorbance, E. coli V3065, T4 phage, triplicate; shares compounds with AddAB inh; OD; T4 phage with gene 2 nonsense mutations; inhibition, % at 11.9 µM; 880 tested, 64% active;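 active means mean inhibition above a set limit taken from the earlier primary screen, cut at about 13% in these data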;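 further: higher means less bacterial growth since AddAB block lets phage replicate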
RecBCD counter = growth loss of RecBCD+ E. coli with mutant T4 phage, counter-screen for AddAB inhibitor project, absorbance, V66 E. coli; shares compounds with AddAB inh; AID 488955, 2010; 880 tested, 73% active; OD growth; inhibition, % at 11.9 µM;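 active means mean inhibition above the mean of solvent-only control wells plus 3 SD, cut at about 4% in these data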;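 further: optical density read after an 18 h incubation at 37 °C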
Bact viability = bacterial viability inhibition counter-screen, confirmation, counter-screen for AddAB inhibitor project, absorbance; 880 tested, 35% active; inhibition, % at 11.9 µM; shares compounds with AddAB inh; absorbance (AddAB counterscreen); in the data active means inhibition above about 25%
* marks the source's active call; other numbers are inactive results; / = not tested or not shown. A selection: hits, their analogues and other compounds. The true share with any hit is near 0.5%.

SMILES	E coli growth-1	AddAB inh	E coli growth-2	phage Ecoli inh	Tat export inh	AddAB conf	RecBCD counter	Bact viability
Cc1[nH]n(-c2ccccc2)c(=O)c1C(=O)c1ccc(Cl)cc1	0.68	97*	96*	0	-1	0	-2	-6
CCOc1cc(C(=O)NN=Cc2cn(CC)nc2C)cc(OCC)c1OCC	0.68	/	/	/	/	/	/	/
O=[N+]([O-])c1ccc(C=C2CCC(C3=CCCC3)=C2N2CCOCC2)cc1	0.7	/	/	/	/	/	/	/
CCCCC(=O)NC(c1ccc(OC)cc1)c1ccc2cccnc2c1O (stereo unspecified)	/	/	/	10	/	/	/	/
Cc1cccc(N2C(=O)CSC2=NNC(=O)c2ccc(Br)cc2)c1C	0.6	/	/	/	/	/	/	/
O=C(NCCCn1ccnc1)C(=O)NCC(c1ccco1)N1CCN(c2ccccc2)CC1 (stereo unspecified)	0.72	0	2	1	0	/	/	/
CCCC(=O)NC(Nc1ccc(S(=O)(=O)Nc2cc(C)on2)cc1)(C(F)(F)F)C(F)(F)F	0.72	16*	8	3	-3	-1	2	1
O=C(NC(CO)Cc1ccc([N+](=O)[O-])cc1)C(Cl)Cl (stereo unspecified)	0.061*	81*	83*	/	12	88*	88*	88*
CCOC(=O)C1C2COc3cc(OC)ccc3C2N2C(=O)CN(CCc3c[nH]c4ccccc34)C(=O)[C@@]12C (stereo partly specified)	0.69	/	/	/	/	/	/	/
Cc1ccccc1C=NNc1nc2ccccc2c(=O)n1O	0.63	/	/	/	/	/	/	/
CCn1cc(C(=O)O)c(=O)c2cc(F)c(N3CCNCC3)cc21	/	99*	99*	/	94*	103*	102*	103*
CCn1c2c(c(=N)c3c1CCC3)CCCC2	0.67	-2	2	2	/	/	/	/
Cc1ccc(S(=O)(=O)N/N=C\c2ccc([N+](=O)[O-])o2)cc1	/	18*	13*	7	-5	102*	9.5*	54*
O=C(COc1ccc([N+](=O)[O-])cc1)NNC(=S)NC(=O)c1ccc(Br)cc1	0.59	98*	96*	-4	-13	-2	0	3
CC(=O)Nc1ccc2nc(NC(=O)c3ccc([N+](=O)[O-])o3)sc2c1	0.62	15*	9	1	-12	41*	5.7*	12
O=c1[nH]cnc2c1ncn2[C@@H]1C[C@@H](O)[C@H](CO)O1	0.61	2	-2	1	-13	/	/	/
O=C(COc1ccc(Cl)cc1)Nc1ncc([N+](=O)[O-])s1	0.66	/	/	3	-5	/	/	/
NC(=S)N/N=C/c1ncc(C(F)(F)F)cc1Cl	/	23*	18*	/	-4	18*	18*	18
c1ccc(CC2CNCCN2CCc2cccc3ccccc23)cc1 (stereo unspecified)	0.64	/	/	/	/	/	/	/
COc1ccc(Cl)cc1C(=O)CSc1nc(N)cc(N)n1	0.67	98*	97*	3	3	-1	-1	-3
CCCNC(=O)c1cn(CC)c2cc(N3CCN(C(=O)c4ccco4)CC3)c(F)cc2c1=O	0.089*	94*	58*	8	15	99*	2	58*
CC(C)(O)C=CC[C@](C)(O)C1CC[C@]2(C)C1C(OC1OC(CO)C(O)C(O)C1O)CC1[C@@]3(C)CCC(O)C(C)(C)C3C(O)C[C@]12C (stereo partly specified)	0.64	/	/	/	/	/	/	/
O=C(O)c1cn(C2CCCCC2)c2ccccc2c1=O	0.65	0	1	1	2	/	/	/
O=C(Cc1cccs1)NCCn1ccc2ccccc21	0.77	99*	95*	3	7	-1	2	-1
O=C(CSc1ccccc1)NC(Cc1ccccc1)C(=O)O (stereo unspecified)	0.7	/	/	/	/	/	/	/
SMILES	E coli growth-1	AddAB inh	E coli growth-2	phage Ecoli inh	Tat export inh	AddAB conf	RecBCD counter	Bact viability
COc1ccc(C(NC(=O)C(C)C)c2ccc3cccnc3c2O)cc1 (stereo unspecified)	0.59	26*	26*	25*	27	26*	24*	19
CCN1C(=O)C2C(c3ccc(C)cc3)N3C(=O)N(c4ccccc4)C(=O)[C@@]3(Cc3ccccc3)C2C1=O (stereo partly specified)	0.65	/	/	/	/	/	/	/
CSc1nnc2n(-c3ccc(C)cc3)c(=O)c3c4c(sc3n12)COC(C(C)C)C4 (stereo unspecified)	0.73	15*	8	1	0	-6	-1	-5
COc1ccc(NC(=O)CSc2nc3ncccc3[nH]2)cc1OC	0.7	13*	3	5	-9	-2	4	1
Cc1ccc(S(=O)(=O)N2C(c3cccc(Cl)c3)CC=C(C(=O)O)C2c2ccccc2F)cc1 (stereo unspecified)	0.64	/	/	/	/	/	/	/
Fc1ccc(NC(=S)NCc2ccccc2)cc1	0.65	2	1	3	14	/	/	/
NC(=O)C1CC2(CC(c3cccc(NC(=O)CC(c4ccccc4)c4ccccc4)c3)=NO2)CN1C(=O)COc1ccc(Cl)cc1 (stereo unspecified)	0.7	/	/	/	/	/	/	/
O=C1C(Nc2ccccc2)=C/C(=N/S(=O)(=O)c2cccs2)c2ccccc21	/	17*	3	/	13	1	4.7*	-4
Clc1ccc(Cn2cc(C=Nn3cnnc3)c3ccccc32)cc1	0.77	/	/	/	/	/	/	/
COc1ccc(-n2c(Cc3cccn3C)nnc2SCC(=O)Nc2nc(C)cs2)cc1	0.73	15*	9	3	27	-1	-1	-2
O=C(N/N=C/c1ccc([N+](=O)[O-])o1)C1CCCC1	/	12*	9	8	-5	74*	5.0*	13
O=C(NCc1cccnc1)c1ccc([N+](=O)[O-])o1	0.5*	17*	13*	17*	-7	71*	7.9*	18
O=C(NNC(=O)c1cc(Br)ccc1O)c1csc(N2CCOCC2)n1	/	37*	33*	/	-3	27*	27*	27*
COC(=O)c1sc2ccccc2c1N	0.7	35*	21*	2	1	2	-1	-1
COc1ccc(OC)c(C2CC(=O)C(C)C(c3cc(OC)ccc3OC)N2)c1 (stereo unspecified)	0.69	13*	11*	2	4	-4	-1	0
O=C(O)CCCCCn1c(SCC(=O)c2ccc(O)c(O)c2)nc2ccsc2c1=O	0.67	1	-2	-2	-19	/	/	/
Cc1ccc(/C=N/NS(=O)(=O)c2ccc([N+](=O)[O-])cc2)o1	/	3	-2	3	3	/	/	/
CC(C)(C)C1COC(=O)CCCCC=CCC(CC(=O)NCCO)C(=O)N1 (stereo unspecified)	0.71	/	/	/	/	/	/	/
COc1ccc(OC)c(C=NNC(=O)CSc2nnc(CCCc3ccc(OC)c(C)c3)o2)c1	0.69	/	/	/	/	/	/	/

Screening results from PubChem.
